Where “and” joins values, the source holds several entries; their conditions need not be identical. Identical values can stand only once. Results filed as inconclusive are left out. A structure can be active in one record and inactive in another. Calls of active or inactive are those of the source. Unless noted, calls come from the whole dose curve; as a rule, active = well fitted curve in the direction sought with a large enough effect; inconclusive = small, poorly fitted or top-dose-only effect, or another doubt; inactive = no such curve, though single readings can be large; an effect the other way counts as inactive or inconclusive.
Columns and labels:
[1] = qHTS for Inhibitors of Plasmodium falciparum (DD2) proliferation (AID 504314);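 note: parasite DNA measured by SYBR Green fluorescence after red cell lysis; plate controls were DMSO vehicle for no effect and artemisinin wells for full effect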; conditions: P. falciparum Dd2 in erythrocytes, SYBR Green growth, 72 h; series mostly up to 6.11 µM
Outline: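 Normalization used 0.29 uM artemisinin as full inhibition and DMSO as baseline. Parasitized erythrocytes were exposed to compounds for 72 h (37C, 5% CO2), then lysed with saponin/Triton buffer containing SYBR Green I.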

[2] = qHTS for Inhibitors of Plasmodium falciparum (GB4) proliferation (AID 504315); note: nearly all actives have a fitted effect of over 50% in size; note: potency is the fitted concentration of half-maximal effect; conditions: P. falciparum GB4 in erythrocytes, SYBR Green DNA, 72 h; series mostly up to 6.7 µM
Outline: (§1)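 Parasite growth measured as SYBR Green DNA fluorescence (ex 485, em 535 nm) after overnight lysis following 72 h culture at 37 °C, 0.3% parasitemia, 2.5% hematocrit. Values normalized against DMSO and 0.29 uM artemisinin controls, with plate-stack correction.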

[3] = qHTS for Inhibitors of Plasmodium falciparum (7G8) proliferation (AID 504316); note: nearly all actives have a fitted effect of over 65% in size; note: potency is the fitted concentration of half-maximal effect; conditions: P. falciparum 7G8 in erythrocytes, SYBR Green DNA, 72 h; series mostly up to 6.7 µM
Outline: as §1

[4] = qHTS for Inhibitors of Plasmodium falciparum (HB3) proliferation (AID 504318); note: nearly all actives have a fitted effect of over 60% in size; note: potency is the fitted concentration of half-maximal effect; conditions: P. falciparum HB3 in erythrocytes, SYBR Green DNA, 72 h; series mostly up to 7.21 µM
Outline: as §1

[5] = qHTS for Inhibitors of Plasmodium falciparum (CP250) proliferation (AID 504320); note: potency is the fitted concentration of half-maximal effect; conditions: P. falciparum CP250 in erythrocytes, SYBR Green DNA, 72 h; series mostly up to 6.7 µM
Outline: as §1

[6] = target: Atrial natriuretic peptide receptor 1 (Homo sapiens) (UniProt P16066); assay: Natriuretic polypeptide receptor (hNpr1) antagonism - Pilot CMLD screen (AID 1347052; calls by dose curve;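 note: HEK293 cells with hNpr1 stimulated by hNppA peptide at 0.1 nM; cGMP level read as GloSensor luciferase luminescence after agonist stimulation; % is set by controls: 0 for no effect and ±100 for the full control effect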); conditions: HEK293 hNpr1 GloSensor cGMP luminescence, ANP-stimulated; series mostly up to 9.22 µM
Chain of Atrial natriuretic peptide receptor 1 (Homo sapiens) (P16066 whole entry, looked up): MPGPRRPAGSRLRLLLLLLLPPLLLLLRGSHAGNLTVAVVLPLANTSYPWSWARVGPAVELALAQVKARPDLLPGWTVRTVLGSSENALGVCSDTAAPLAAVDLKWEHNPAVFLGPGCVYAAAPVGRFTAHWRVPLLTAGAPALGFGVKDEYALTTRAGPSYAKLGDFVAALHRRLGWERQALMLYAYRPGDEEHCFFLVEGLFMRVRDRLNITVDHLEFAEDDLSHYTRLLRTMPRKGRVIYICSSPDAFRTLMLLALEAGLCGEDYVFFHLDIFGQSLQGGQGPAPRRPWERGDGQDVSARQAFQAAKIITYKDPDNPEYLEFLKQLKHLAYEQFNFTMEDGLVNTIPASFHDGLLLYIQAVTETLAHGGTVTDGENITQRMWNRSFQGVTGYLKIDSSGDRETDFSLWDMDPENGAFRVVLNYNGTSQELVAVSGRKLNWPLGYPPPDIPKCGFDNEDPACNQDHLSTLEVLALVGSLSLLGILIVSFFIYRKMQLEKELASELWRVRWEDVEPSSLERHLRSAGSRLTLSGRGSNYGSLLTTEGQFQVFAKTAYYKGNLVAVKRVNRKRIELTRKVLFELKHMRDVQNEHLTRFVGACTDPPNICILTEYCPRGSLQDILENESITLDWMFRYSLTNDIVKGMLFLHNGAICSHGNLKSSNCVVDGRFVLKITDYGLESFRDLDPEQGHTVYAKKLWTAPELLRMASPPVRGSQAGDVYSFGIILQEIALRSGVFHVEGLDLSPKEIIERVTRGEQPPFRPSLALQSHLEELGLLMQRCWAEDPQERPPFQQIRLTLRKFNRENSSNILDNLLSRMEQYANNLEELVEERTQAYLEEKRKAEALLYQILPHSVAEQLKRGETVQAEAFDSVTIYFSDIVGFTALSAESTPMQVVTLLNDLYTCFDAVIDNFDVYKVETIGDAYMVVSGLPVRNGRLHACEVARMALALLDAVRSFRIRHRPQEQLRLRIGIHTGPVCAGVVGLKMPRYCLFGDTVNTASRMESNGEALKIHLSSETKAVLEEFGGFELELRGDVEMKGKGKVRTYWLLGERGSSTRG

c1ccc(CCc2nc(-c3ccccc3)oc2Nc2ccc3ccccc3c2)cc1
inactive: Potency [1] | Potency [2] | Potency [3] | Potency [4] | Potency [5] | Potency [6]

c1ccc(-c2nc(-c3ccccc3)c(NC3CCCCC3)o2)cc1
inactive: Potency [1] | Potency [2] | Potency [3] | Potency [4] | Potency [5] | Potency [6]

COC(=O)N[C@H](CC(C)=O)c1cccc(C(F)(F)F)c1
inactive: Potency [1] | Potency [2] | Potency [3] | Potency [4] | Potency [5] | Potency [6]

CCCCC1=CC2=C(c3ccco3)C(=O)C(C)(OC(=O)c3ccc(OC)cc3)C(=O)C2=CN1Cc1ccc2c(c1)OCO2 (stereo unspecified)
inactive: activity, negative = inhibition [1] 4.29% [at 1.12 µM] | Potency [2] | Potency [3] | Potency [4] | Potency [5] | Potency [6]

CCN1C(=S)NC(c2cccc(F)c2)C(C(=O)OC)=C1C (stereo unspecified)
inactive: Potency [1] | Potency [2] | Potency [3] | Potency [4] | Potency [5] | Potency [6]

CCCNC(=O)OC[C@H]1O[C@H](CCON=CC[C@@H]2C=C[C@H](OC(C)=O)[C@@H](COC(C)=O)O2)C=C[C@H]1Oc1ccc(OC)cc1
inactive: Potency [1] | Potency [2] | Potency [3] | Potency [4] | Potency [5] | Potency [6]

COCCN1C(=O)CC[C@@]23C1=NC(C(=O)OC)=C(C(=O)OC)[C@@H]2N(C)c1ccccc13
inactive: Potency [1] | Potency [2] | Potency [3] | Potency [4] | Potency [5] | Potency [6]

COC1=C[C@H](C(=O)NCc2ccc(OC)cc2)C(C)C(c2ccccc2)CC1=O (stereo partly specified)
inactive: Potency [1] | Potency [2] | Potency [3] | Potency [4] | Potency [5] | Potency [6]

CO[C@H](c1ccccc1Br)[C@H](C)C=CCCO
inactive: Potency [1] | Potency [2] | Potency [3] | Potency [4] | Potency [5] | Potency [6]

O=C1[C@@H]2[C@H]3[C@H](O)[C@H](O)CC(=NOC[C@@H](O)COCc4ccco4)[C@@H]3CC[C@H]2C(=O)N1C1CCCCC1
inactive: Potency [1] | Potency [2] | Potency [3] | Potency [4] | Potency [5] | Potency [6]

C=CCN1C(=O)[C@@]2(CC(C)=CC[C@@H](C)O2)c2c(Br)cccc21
inactive: Potency [1] | Potency [2] | Potency [3] | Potency [4] | Potency [5] | Potency [6]

CC(=O)OC[C@H]1O[C@H](c2cc(C)cc(C)c2)C=C[C@H]1OC(C)=O
inactive: Potency [1] | Potency [2] | Potency [3] | Potency [4] | Potency [5] | Potency [6]

CCN1C(=NCc2cc(OC)c(OC)c(OC)c2)NC(c2ccccc2)C(C(=O)OC)=C1C (stereo unspecified)
inactive: Potency [1] | Potency [2] | Potency [3] | Potency [4] | Potency [5] | Potency [6]

Cc1ccccc1Nc1oc(-c2ccccc2)nc1CCc1ccccc1
inactive: Potency [1] | Potency [6]
inactive and 1.51 µM (active): Potency [2] | Potency [5]
inactive and 1.69 µM (active): Potency [3] | Potency [4]

CCN1C(=O)NC(CCc2ccccc2)C(C(=O)OC)=C1C (stereo unspecified)
inactive: Potency [1] | Potency [2] | Potency [3] | Potency [4] | Potency [5] | Potency [6]

COC(=O)C1=C(C(=O)OC)[C@@H]2N(C)c3ccc(OC)cc3[C@@]23C[C@@H](C(=O)OC)N(C(=O)c2cccs2)C3=N1
inactive: Potency [1] | Potency [2] | Potency [3] | Potency [4] | Potency [5] | Potency [6]

COC(=O)CCCC1=CC2=CC(=O)C(C)(OC(=O)c3cccs3)C(=O)C2=CN1CCc1ccccn1 (stereo unspecified)
inactive: Potency [1] | Potency [2] | Potency [3] | Potency [4] | Potency [5] | Potency [6]

C=CCCC1(CCC)C(=O)C(=C(O)c2ccccc2)C(=O)C(CCC)=C1OC (stereo unspecified)
inactive: Potency [1] | Potency [2] | Potency [3] | Potency [4] | Potency [5] | Potency [6]

COC(=O)[C@H]1[C@H](C)[C@@]2(O)c3ccccc3N(C)[C@@]1(C)[C@H]2O
inactive: Potency [1] | Potency [2] | Potency [3] | Potency [4] | Potency [5] | Potency [6]

COC(=O)CC=C1c2ccc(OC)cc2[C@@H](OC)[C@@H]1C
inactive: Potency [1] | Potency [2] | Potency [3] | Potency [4] | Potency [5] | Potency [6]

CC(C)[C@@H](OCc1ccccc1)[C@H](C)C=NOC[C@@H](O)[C@H]1O[C@@H]2OC(C)(C)O[C@H]2[C@@H]1O
inactive: Potency [1] | Potency [2] | Potency [3] | Potency [4] | Potency [5] | Potency [6]

C#CCN1C(=O)[C@@]2(CC(C)=CC[C@@H](C)O2)c2ccccc21
inactive: Potency [1] | Potency [2] | Potency [3] | Potency [4] | Potency [5] | Potency [6]

CCN1C(=NCc2cc(OC)c(OC)c(OC)c2)N[C@@H](c2ccccc2)[C@H](C(=O)OC)[C@H]1C
inactive: Potency [1] | Potency [2] | Potency [3] | Potency [4] | Potency [5] | Potency [6]

CCOC(=O)CCN1C(=O)[C@@H]2[C@H]3[C@H](O)[C@H](O)CC(=NOCC(C)C)[C@@H]3CC[C@H]2C1=O
inactive: Potency [1] | Potency [2] | Potency [3] | Potency [4] | Potency [5] | Potency [6]

C=CCOC(=O)N[C@@H](c1cccs1)C(C(C)=O)C(C)=O
inactive: Potency [1] | Potency [2] | Potency [3] | Potency [4] | Potency [5] | Potency [6]

COC(=O)C(C(C)=O)[C@@H](NC(=O)NCc1ccccc1)c1ccccc1 (stereo partly specified)
inactive: Potency [1] | Potency [2] | Potency [3] | Potency [4] | Potency [5] | Potency [6]

N#CCCn1cnc2c1NC=NC2Cl (stereo unspecified)
inactive: Potency [1] | Potency [2] | Potency [3] | Potency [4] | Potency [5] | Potency [6]

CCN1C(=O)NC(c2cccc(C(F)(F)F)c2)C(C(=O)OC)=C1C (stereo unspecified)
inactive: Potency [1] | Potency [2] | Potency [3] | Potency [4] | Potency [5] | Potency [6]

COC1=C[C@H](C(=O)NCCOC(C)=O)[C@@]2(C)Cc3ccccc3[C@@H]2CC1=O
inactive: Potency [1] | Potency [2] | Potency [3] | Potency [4] | Potency [5] | Potency [6]

COC(=O)C1=C2C=CCCN2C(=O)NC1c1ccccc1 (stereo unspecified)
inactive: Potency [1] | Potency [2] | Potency [3] | Potency [4] | Potency [5] | Potency [6]

COc1ccc(C2=CC3=C(Br)C(=O)C(C)(OC(=O)c4ccc(Cl)nc4)C(=O)C3=CO2)cc1 (stereo unspecified)
inactive: Potency [1] | Potency [2] | Potency [3] | Potency [4] | Potency [5] | Potency [6]

CCCCc1nc2c(c3c1C[C@H](C)OC3)CN(S(=O)(=O)c1ccc(NC(C)=O)cc1)CC2
inactive: Potency [1] | Potency [2] | Potency [3] | Potency [4] | Potency [5] | Potency [6]

C=CCOC(=O)N[C@@H](CCc1ccccc1)C(C(C)=O)C(C)=O
inactive: Potency [1] | Potency [2] | Potency [3] | Potency [4] | Potency [5] | Potency [6]

Cc1cc(O)cc(O)c1C(=O)OC1(C)C(=O)C=C2C=C(C=CCO)OC=C2C1=O (stereo unspecified)
inactive: Potency [1] | Potency [2] | Potency [3] | Potency [4] | Potency [5] | Potency [6]

C=C(C[C@]1(C(=O)OC)C[C@]2(CC=C(C)C)C(=O)C(C(=O)CC(C)C)=C(O)[C@@](CC=C(C)C)(C1)C2=O)C(=O)OC
inactive: Potency [1] | Potency [2] | Potency [3] | Potency [4] | Potency [5] | Potency [6]

COC[C@@H](OC(C)=O)[C@H]1OCc2ccccc2[C@H]1C=Cc1ccccc1
inactive: Potency [1] | Potency [2] | Potency [3] | Potency [4] | Potency [5] | Potency [6]

COC(=O)[C@@]1(Cc2ccccc2-c2ccco2)C=C[C@H](C)[C@@H](c2ccccc2)N1C(=O)C(F)(F)F
inactive: Potency [1] | Potency [2] | Potency [3] | Potency [4] | Potency [5] | Potency [6]

Cc1ccc(C#C[C@@H]2C=C[C@H](Oc3ccc4c(c3)OCO4)[C@@H](CO)O2)c(C)c1
inactive: Potency [1] | Potency [2] | Potency [3] | Potency [4] | Potency [5] | Potency [6]

CCN1C(=O)N[C@@H](c2ccccc2)[C@H](C(=O)OC)[C@H]1C
inactive: Potency [1] | Potency [2] | Potency [3] | Potency [4] | Potency [5] | Potency [6]

CCOC(=O)CCN1C(=O)[C@@H]2[C@H]3[C@H](O)[C@H](O)CC(=NO[C@@H]4O[C@H](COC(C)=O)[C@@H](OC(C)=O)[C@H](OC(C)=O)[C@@H]4OC(C)=O)[C@H]3CC[C@H]2C1=O
inactive: Potency [1] | Potency [2] | Potency [3] | Potency [4] | Potency [5] | Potency [6]

C[C@@H]1C=CCCO[C@]12C(=O)N(CC1CC1)c1cccc(Br)c12
inactive: Potency [1] | Potency [2] | Potency [3] | Potency [4] | Potency [5] | Potency [6]

COC(=O)N[C@@H](c1cccc(C)c1)[C@]1(C(=O)OC)CCCC1=O
inactive: Potency [1] | Potency [2] | Potency [3] | Potency [4] | Potency [5] | Potency [6]

CC1(OC(=O)C2CCCC2)C(=O)C=C2C=C(c3ccsc3)N(C3CCCC3)C=C2C1=O (stereo unspecified)
inactive: activity, negative = inhibition [1] -4.53% [at 1.12 µM] | Potency [2] | Potency [3] | Potency [4] | Potency [5] | Potency [6]

COC(=O)[C@H]1O[C@@H](c2cc(OC)c(C)c(OC)c2OCc2ccccc2)[C@H](C)[C@H]2O[C@@]12C
inactive: Potency [1] | Potency [2] | Potency [3] | Potency [4] | Potency [5] | Potency [6]

COC[C@H]1O[C@]2(c3ccccc3)CO[C@@H]1[C@@H](C=Cc1ccccc1)C2
inactive: Potency [1] | Potency [2] | Potency [3] | Potency [4] | Potency [5] | Potency [6]

CCN1C(=NCc2ccc3c(c2)OCO3)N[C@@H](c2ccccc2)[C@H](C(=O)OC)[C@H]1C
inactive: Potency [1] | Potency [2] | Potency [3] | Potency [4] | Potency [5] | Potency [6]

CC(=CCO)CCO
inactive: Potency [1] | Potency [2] | Potency [3] | Potency [4] | Potency [5] | Potency [6]

CC1=CC[C@@H](C)O[C@@]2(C1)C(=O)Nc1ccccc12
inactive: Potency [1] | Potency [2] | Potency [3] | Potency [4] | Potency [5] | Potency [6]

O=C1[C@H]2[C@@H]3[C@@H](O)[C@H](O)CC(=NOCc4ccccc4)[C@@H]3CC[C@H]2C(=O)N1C[C@@H]1CCCO1
inactive: Potency [1] | Potency [2] | Potency [3] | Potency [4] | Potency [5] | Potency [6]

C[C@@H]1C=CCCO[C@]12C(=O)N(Cc1ccc(F)cc1)c1ccccc12
inactive: Potency [1] | Potency [2] | Potency [3] | Potency [4] | Potency [5] | Potency [6]

CCCCOC(OCCCC)C(O)CSc1ccc2ccccc2c1 (stereo unspecified)
inactive: Potency [1] | Potency [2] | Potency [3] | Potency [4] | Potency [5] | Potency [6]

Reference: PubChem BioAssay (NCATS)
